# PubChem BioAssay AID1259343 (VanderVen Lab, College of Veterinary Medicine, Cornell …, 2017)
# Among all 6,200 compounds or so, about 2,900 (47%) were called active. Cut-off read from the data, not from the text of the source: active = inhibition above about 50%; inactive = the rest. The set was probably picked from earlier hits. This is one part of the list.
# Test: Mycobacterium tuberculosis growth inhibition, primary screen (AID 1259343)
# Conditions: inhibition: at 10 µM, hits give high values; outcome: 10 uM
row,SMILES,inhibition
1,CC(C)C(=O)Nc1sc2c(c1-c1nc3ccccc3s1)CCN(C)C2,85.9% (active)
2,Clc1ccc2c(Oc3ccc(Br)cc3)ccnc2c1,58% (active)
3,OC(c1cccc(F)c1)c1ncc(-c2ccc(C(F)(F)F)cc2)[nH]1 (centres undefined),19% (inactive)
4,c1cc2c(cc1[C@H]1OC[C@H]3[C@@H]1CO[C@H]3c1ccc3c(c1)OCO3)OCO2,49% (inactive)
5,CCc1ccc(C(O)c2ncc(-c3ccc(C)cc3)[nH]2)cc1 (centres undefined),1.21% (inactive)
6,O=C(O)c1ccc(Oc2cccc(Br)c2)cc1,91.5% (active)
7,CNc1nnc(SCc2sc3ccccc3c2Cl)s1,48.5% (inactive)
8,Brc1cc2c(cc1CSc1nnc(-c3ccccc3)o1)OCO2,-11.5% (inactive)
9,COc1ccccc1CNc1nccn(-c2cccc(C)c2)c1=O,12.8% (inactive)
10,COc1ccccc1-c1cc(=O)c2cccc(OC)c2o1,-0.59% (inactive)
11,Cc1ccc(C2=NN(C(=O)CN3CCc4ccccc4C3)C(c3ccccc3C)C2)c(C)c1 (centres undefined),40.4% (inactive)
12,CC(C)c1cc(=O)[nH]c(-n2nc(-c3cccs3)cc2NC(=O)c2ccc(F)cc2F)n1,99.7% (active)
13,O=[N+]([O-])c1ccc(N2CCN(Cc3c(F)cccc3Cl)CC2)cc1,86.5% (active)
14,O=C(Nc1cccc(-c2cccc(Cl)c2)c1)C1CCN(C(=O)CCn2cnnn2)CC1,90.2% (active)
15,CC1CCN(c2nnc(C(=O)Nc3ccccc3)c3ccccc23)CC1,24.6% (inactive)
16,CN(Cc1cccc(C#N)c1)C(=O)c1cc2c(s1)CCCCCC2,30.1% (inactive)
17,CCCc1cc(=O)[nH]c(-n2nc(C)cc2NC(=O)C(C)(C)Oc2ccc(Cl)cc2)n1,2.87% (inactive)
18,CCCc1cc(=O)oc2cc(OC(C)C)c(Cl)cc12,23.5% (inactive)
19,COc1ccc(/C=C(/C#N)c2c[nH]c3ccccc23)cc1,33.9% (inactive)
20,CCCCC/C=C\C/C=C\C/C=C\CCCCC(=O)N1CCN(Cc2cc(=O)c(OCc3cccc(F)c3)co2)CC1,16.1% (inactive)
21,O=c1[nH]c2c(Br)c(Br)c(Cl)cc2o1,inactive
22,Cc1ccc(-c2nc(CN3CCc4ccccc4C3)co2)c(C)c1,27.7% (inactive)
23,OC(CN1CCOCC1)Cn1c2ccc(Br)cc2c2cc(Br)ccc21 (centres undefined),86.8% (active)
24,Cc1csc2nc(CNc3ccc(NC(=O)C4CC4)cc3C(F)(F)F)cc(=O)n12,10.5% (inactive)
25,Cc1ccc(-c2cc(CNCc3ccco3)no2)c(C)c1,27.2% (inactive)
26,O=C(CC(Nc1ccc2ccccc2c1)c1ccncc1)c1ccccc1 (centres undefined),88.8% (active)

row,SMILES,inhibition
1,Cc1cnc(C)c(N2CCN(Cc3cc(C#CCO)cs3)CC2)n1,39% (inactive)
2,S=c1[nH]nc(Cc2ccccc2)o1,-26.6% (inactive)
3,Cc1ccccc1-n1cc(CN(C)Cc2nc(-c3ccccc3)no2)cn1,86% (active)
4,CSc1nnc(COc2ccccc2Cl)n1C1CC1,1.97% (inactive)
5,Oc1cccc2ccc(/C=C/c3ccccc3OC(F)F)nc12,100% (active)
6,O=C(Cn1nnnc1-c1ccc(Br)cc1)c1ccccc1,89.4% (active)
7,O=C(NCC1COc2ccccc2O1)C1Cc2cc(Cl)ccc2O1 (centres undefined),67% (active)
8,N#CC1=C(NC(=O)c2ccc(COc3ccc(Cl)cc3)cc2)CCC1,82.1% (active)
9,COc1ccc(NC(c2ccccn2)c2oc(CO)cc(=O)c2O)cc1 (centres undefined),84.2% (active)
10,CCCCn1c(O)c(C=Nc2cccc(C)c2)c(C)c(C#N)c1=O,-35.7% (inactive)
11,COc1ccc(NC(C)c2nc(C)no2)cc1Cl (centres undefined),57.6% (active)
12,O=C1CCC(C(=O)Nc2ccc(Oc3ccccc3)cc2)N1 (centres undefined),29.5% (inactive)
13,c1ccc(CCNc2nc(-c3ccco3)nc3ccccc23)cc1,8.49% (inactive)
14,Oc1cc(CCC2CCCCN2)cc(-c2ccncc2)c1 (centres undefined),45.4% (inactive)
15,COc1ccc(NCc2ccc(OC)c(Br)c2)cn1,-17.8% (inactive)
16,CCOc1ccc(NC(=O)c2cn(-c3cc(N4CCOCC4)ncn3)cn2)cc1,74.7% (active)
17,Cc1ccc(S(=O)(=O)CC(=O)Nc2sc3c(c2-c2nc4ccccc4s2)CCN(C)C3)cc1,-29.9% (inactive)
18,C1CCC(C(CC2CCCCN2)C2CCCCC2)CC1 (centres undefined),55.1% (active)
19,COc1cccc(C(C)N(C)Cc2nc(Cc3cccc(F)c3)no2)c1 (centres undefined),65.5% (active)
20,COc1ccc(COc2ccccc2NC(C)=O)cc1Br,36.3% (inactive)
21,C=Cc1ccc(CSc2nncn3c2cc2occc23)cc1,31.6% (inactive)
22,Cc1cc(C)c(S(=O)(=O)Nc2nc(C(F)(F)F)cs2)c(C)c1,78.7% (active)
23,Cc1ccc(N(CC(=O)O)S(C)(=O)=O)cc1C,92.8% (active)
24,Cc1cc(=O)[nH]c(Nc2nc(C)c3cc(C)c(C)cc3n2)n1,-34.5% (inactive)
25,O=S(=O)(CCNc1ccc(Br)cc1)c1ccc(Cl)cc1,93.3% (active)
26,Cc1cn2nc(NC3CCc4ccccc43)sc2n1 (centres undefined),41.4% (inactive)

row,SMILES,inhibition
1,Cc1cc(NC(=O)CSc2ccc(-c3ccc(C)c(C)c3)nn2)no1,33.5% (inactive)
2,[O-]/[N+](Cc1ccccc1)=N/OCc1ccccc1,83.2% (active)
3,O=S(=O)(Nc1ccc(F)cc1F)c1cccc(F)c1,-36.4% (inactive)
4,Cc1cc(C)cc(NC(=O)c2c[nH]c3c(c(C)nn3-c3ccccc3)c2=O)c1,45.9% (inactive)
5,Cc1c(C(=O)OCC(C)C)[nH]c2c1C(=O)CCC2,60.5% (active)
6,O=c1c2cc(O)ccc2oc2ccc(O)cc12,87.5% (active)
7,S=C(NN=Cc1cccs1)NC1CCCCC1,87.5% (active)
8,Cc1ccc(CN(C)Cc2nc(CC3CC3)no2)o1,inactive
9,CC(C)c1cc(NCCN(C)C)n2ncc(-c3ccccc3)c2n1,-10.7% (inactive)
10,COc1ccc(S(=O)(=O)NCCC(C)C)cc1,3.91% (inactive)
11,S=C(Nc1ccc(-n2cnnn2)cc1)NC1CC2CCC1C2 (centres undefined),103% (active)
12,COc1cc(OC)c2c(=O)c(-c3ccccc3)coc2c1,70.5% (active)
13,NC(N)=NN=CC(Cl)=Cc1ccccc1,85.8% (active)
14,CCc1c(C)nc(-n2nc(C)cc2NC(=O)c2ccccc2C(F)(F)F)[nH]c1=O,101% (active)
15,Cc1cccc(-n2cc(CNCC3CCCO3)c(-c3cccc(F)c3)n2)c1 (centres undefined),inactive
16,O=S(=O)(c1cc(Br)ccc1Br)N1CCc2ccccc21,102% (active)
17,COc1cc(C)ccc1OCCCOc1ccc([N+](=O)[O-])cc1,41.8% (inactive)
18,O=P1(Nc2ccc(-c3ccccc3)cc2)C=C(c2ccccc2)OC(c2ccccc2)=C1,98.4% (active)
19,CCN1CCc2c(sc(NC(=O)C(C)(C)C)c2-c2nc3ccccc3s2)C1,100% (active)
20,CC1CCc2nc(NC(=O)CSC(=S)N3CCCCC3C)sc2C1 (centres undefined),32.5% (inactive)
21,COc1ccc2cc(-c3[nH]ncc3CNC(C)Cc3cccs3)ccc2c1 (centres undefined),50.1% (active)
22,Cn1c(-c2cccc(C(F)(F)F)c2)cc2c(Nc3ccncc3)nccc21,97.1% (active)
23,Fc1ccc(C2C=C(c3cccs3)Nc3nnnn32)cc1 (centres undefined),51% (active)
24,Cc1cc(S(=O)(=O)Nc2ccc(F)c(Cl)c2)c(C)s1,30.5% (inactive)
25,Cc1ccc(C(C)CCN2CCC(C(=O)Nc3ccc(-n4cccn4)cc3)CC2)o1 (centres undefined),81.8% (active)
26,CC1CCCN(Cc2csc(NC(=O)c3cccc(I)c3)n2)C1 (centres undefined),50.6% (active)

row,SMILES,inhibition
1,Cc1cc(Oc2ccc(C(C)C)cc2)nc(SCc2ccc(F)c(F)c2)n1,-1.84% (inactive)
2,Fc1ccc(-c2cnn3c(NCc4cccc(Cl)c4)ccnc23)cc1Cl,57.7% (active)
3,COc1cc(C(=O)Nc2cc(C3CC3)nn2-c2nc(C)c(C)c(=O)[nH]2)cc(OC)c1OC,100% (active)
4,CCC(C)(C)C1CCC2(CC1)NCCc1c2[nH]c2ccccc12 (centres undefined),0.19% (inactive)
5,Cc1ccc(CN(C)C(=O)COc2ccc(O)cc2)o1,80.2% (active)
6,CCCCN(C)S(=O)(=O)c1ccc(NC(=O)c2ccc(OC)nc2)cc1,88% (active)
7,COc1cc(C=c2sc(=CC(=O)c3ccco3)[nH]c2=O)cc(Br)c1O,91.2% (active)
8,CCc1ccc(CN(C)Cc2nc(Cc3ccccc3F)no2)cc1,71% (active)
9,CC(=NN=c1sc2ccccc2n1C)c1ccco1,1.85% (inactive)
10,COc1ccc(C2CCCN2C2=NCc3cnn(C(C)(C)C)c3N2)cc1 (centres undefined),10% (inactive)
11,O=C(Nc1nc(C2CC2)cs1)c1cc2ccccc2cc1O,11.4% (inactive)
12,O=C(O)c1cc(-c2ccccc2Cl)nc2cc(-c3ccccc3)nn12,96.6% (active)
13,Cc1nc(-c2cccc(F)c2)nc(N2CCNCC2)c1Cc1ccccc1,66.1% (active)
14,O=[N+]([O-])c1cccc2nsnc12,-16% (inactive)
15,Oc1ccc(NC(=S)Nc2ccc(OC(F)F)cc2)cc1,94.3% (active)
16,Cc1nc(-c2ccc(Cl)cc2)nc(N2CCNCC2)c1Cc1ccccc1,97.6% (active)
17,Cc1cccc(C(=O)NC(=NCCN2CCCC2)OCC(C)C)c1,5.15% (inactive)
18,N#Cc1ccccc1Cn1nnc(-c2ccccc2)n1,-34.2% (inactive)
19,Nc1ncc(CN2CCCC(C(=O)Nc3ccc(-c4ccco4)cc3)C2)cn1 (centres undefined),inactive
20,COc1cccc2c1C(=O)c1c(O)c3c(c(O)c1C2=O)C[C@@](O)(C(C)=O)C[C@@H]3O[C@H]1C[C@H](N)[C@H](O)[C@H](C)O1,38.2% (inactive)
21,Cc1nc(N2CCCCC2)c2c3c(sc2n1)CC(C)CC3 (centres undefined),-32.2% (inactive)
22,COc1ccc(C(NC(=O)c2ccc(C)s2)C2CC2)cc1 (centres undefined),83.9% (active)
23,Cc1nn2c(nc(NC3CCCC3)c3ccccc32)c1Cl,13.2% (inactive)
24,COc1ccc(Nc2ccc3c(C4CC4)noc3n2)cc1,85.2% (active)
25,Oc1c(-c2ccccn2)sc2ccccc12,90.9% (active)
26,O=c1oc2ccccc2c(O)c1C(c1cncs1)c1c(O)c2ccccc2oc1=O,-17.6% (inactive)
